HIF activator – HIF pathway transcriptional activation. U2OS HRE-luciferase reporter, luminescence; normalized: DMSO 0%, desferrioxamine 100%. activation, % at 7.5 µM (by protocol). 300,000 tested, 0.32% active. AID 1910;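 active means mean activation of at least 10% of the iron chelator positive control signal, with at least half of replicates also reaching 10%; inconclusive means mean and replicate majority disagree about reaching 10%; inactive means mean and most replicates under 10%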
LANA-H2A inh – blocks KSHV LANA binding to histone H2A/H2B; Q9QR71; cell-free LANA-H2A/H2B peptide, fluorescence polarization; inhibition, % (test concentration not listed); 320,000 tested, 0.6% active; AID 2629; in the data active means inhibition mostly above about 10%, no sharp cut-off; inactive means mostly below about 6.7%
HDAC3 inhib – inhibitors of human histone deacetylase 3 | O15379 | recombinant HDAC3, fluorogenic peptide/trypsin coupled, fluorescence | inhibition, % at 8.3 µM | 320,000 tested, 0.15% active | AID 2718; in the data active means inhibition above about 26%, passing the limit was not always enough; inconclusive means no clear call, values can overlap the other calls
Target sequence (O15379 whole entry, looked up): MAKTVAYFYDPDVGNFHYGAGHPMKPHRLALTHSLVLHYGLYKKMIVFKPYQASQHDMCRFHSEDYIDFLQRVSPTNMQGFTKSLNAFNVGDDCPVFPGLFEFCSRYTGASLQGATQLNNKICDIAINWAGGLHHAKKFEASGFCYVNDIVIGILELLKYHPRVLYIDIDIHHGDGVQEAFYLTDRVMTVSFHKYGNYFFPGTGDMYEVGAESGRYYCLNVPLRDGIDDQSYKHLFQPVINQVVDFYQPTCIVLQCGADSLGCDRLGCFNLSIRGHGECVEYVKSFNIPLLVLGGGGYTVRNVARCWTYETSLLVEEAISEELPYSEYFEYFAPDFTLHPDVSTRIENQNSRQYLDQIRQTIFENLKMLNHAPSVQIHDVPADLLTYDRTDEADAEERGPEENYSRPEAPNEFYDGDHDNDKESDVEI
Yeast superoxide – caloric restriction mimetics inhibiting age-related superoxide in yeast. S. cerevisiae aged cells, superoxide DHE fluorescence; hits give low values. superoxide response (% of plate mean), % at 10 µM. 330,000 tested, 0.18% active. AID 2690;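 active means superoxide response under a set limit, about three screen SD below normal, cut at about 65% in these data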;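 further: yeast aged for seven days with compound at 30 °C before DHE staining; 100% = average MFI of all compound-treated wells on the plate with controls excluded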
Active calls of the source: *; ? = inconclusive; . = not tested or not shown; + = active, no number; ! = repeats disagree. Shown are actives, neighbours in structure and some others; about 1.2% of the full set was active somewhere.

SMILES	HIF activator	LANA-H2A inh	HDAC3 inhib	Yeast superoxide
CCOc1ccc(N2C(=O)C3ON(c4ccccc4)C(c4ccco4)C3C2=O)cc1 (stereo unspecified)	0	11*	-1	95
COc1cc2c(cc1OC)C(C)=NC1(CCCCC1)C2	0	8.0*	.	107
CC(C)=CCc1c(O)cc(O)c2c(=O)c3c(CC=C(C)C)c(O)ccc3oc12	1	-2	12	99
CN(C)c1ccc(/C=N/NC(N)=S)cc1[N+](=O)[O-]	0	25*	-4	97
CCC(C(=O)OCn1nnc2ccccc2c1=O)c1ccccc1 (stereo unspecified)	0	5	4	81
O=C(N[C@@H](Cc1ccccc1)C(=O)N1CCN(S(=O)(=O)c2ccccc2F)CC1)c1ccco1	.	7	8	109
O=C(c1cccc(F)c1)N1CCCN(C(=O)c2cccc(F)c2)CC1	0	3	0	103
CCOC(=O)c1cnc2ccccc2c1Nc1ccc2c(c1)OCCO2	-2	16*	-10	115
CCNC(=O)C1CC(=O)N(Cc2ccc3c(c2)OCO3)C(=Nc2ccc(OCC)cc2)S1 (stereo unspecified)	1	63*	-3	112
COc1cc(NC(C(=O)Nc2cccc(C(C)=O)c2)c2ccccc2)cc(OC)c1OC (stereo unspecified)	1	-3	0	91
COc1ccccc1N1C(=O)[C@@H]2C(C(=O)CN3C(=O)c4ccccc4C3=O)=NN[C@@H]2C1=O	1	32*	1	115
COc1ccc(-c2cc(C(=O)N3CCN(c4ccccc4OC)CC3)no2)cc1	-17	20*	1	92
CCn1cc(C(=O)OCC(=O)N(C)Cc2ccccc2)c(=O)c2ccc(C)nc21	0	61*	0	106
CCn1c2ccccc2c2cc(NC(=O)c3coc(=O)c(Br)c3)ccc21	-1	20*	-5	102
COc1ccc(CNC(=O)CN2C(=O)c3ccccc3C2=O)cc1	2	2	.	93
C=CCC[C@@H](Cc1ccc(F)cc1)C(=O)OC[C@@H](Cc1c[nH]c2ccccc12)NC(=O)[C@@H](CC=C)CC(=O)N(CCO)Cc1ccccc1	.	+	-2	94
Nc1cc(OC(=O)c2cccs2)nn1S(=O)(=O)c1ccccc1	-1	0	96*	89
Cc1cc(C)cc(N=Cc2ccc([N+](=O)[O-])s2)c1	0	-1	-2	76
O=C(NCc1ccc(F)cc1)c1cc(S(=O)(=O)N2CCCCC2)ccc1Cl	.	79*	1	95
CCCC(=O)NC(c1cccs1)c1cc([N+](=O)[O-])c2cccnc2c1O (stereo unspecified)	-33	0	11	106
COc1ccc(NC(=O)c2ccc(NC(=O)CSc3nc(N)cc(=O)[nH]3)cc2)cc1	.	-6	2	113
CC(C)(C)OC(=O)N[C@@H](Cc1ccccc1)c1nnc(S(=O)(=O)Cc2ccccc2)o1	.	0	76*	86
CCOC(=O)C(NC(=O)N(C)C)(Nc1sc(C)c(CC)c1C#N)C(F)(F)F (stereo unspecified)	1	4	32*	103
Nc1nc(SCC(=O)Nc2cccc(S(=O)(=O)N3CCCCCC3)c2)n[nH]1	0	171*	-2	93
CCN1CCc2c(sc(NC(=O)c3ccc(S(=O)(=O)N(C)c4ccccc4)cc3)c2C(=O)NC)C1	-1	-10	8	91
SMILES	HIF activator	LANA-H2A inh	HDAC3 inhib	Yeast superoxide
O=c1c2cnn(-c3ccccc3)c2nc(-c2ccco2)n1-c1ccccc1	0	-5	3	105
COCC1CCN(C(=O)c2oc3c(F)cccc3c2C)C1 (stereo unspecified)	1	-3	0	88
Cc1ccccc1Nc1ncnc2c1cnn2-c1ccccc1	4	2	-14	98
CCCCCCC1CCC(c2nc(-c3ccncc3)no2)CC1 (stereo unspecified)	35*	-1	4	82
CCOc1ccccc1/C=C(/NC(=O)c1ccccc1)C(=O)N(CC)CC	0	-4	3	96
CCOCCCNC(=O)C(c1ccccc1)N(Cc1ccc2c(c1)OCO2)C(=O)c1ccccc1O (stereo unspecified)	-1	-4	-10	96
CCCCc1c(O)c2ccccc2n(CCCC)c1=O	0	14*	8	109
COc1cccc(OC)c1NC(=O)Cn1nc(-c2ccc3c(c2)OCCO3)ccc1=O	0	-1	5	91
COc1cc(C(=O)NCC(=O)NCCN2C(=O)S/C(=C\c3ccccc3Cl)C2=O)cc(OC)c1OC	0	-1	3	110
CCN(CC)S(=O)(=O)c1ccc(N2CCCC2)c(NC(=O)c2ccc(OC)cc2OC)c1	0	6	4	103
CCCn1nc(NC(=O)c2cccs2)c2cc3cc(C)ccc3nc21	0	-3	-2	108
COc1ccc(NC(=O)CSc2nc3cccnc3n2C)cc1	0	38*	-4	111
Cn1c(Cn2c(=O)sc3ccccc32)nnc1SCC(=O)NC1CCCC1	-1	17*	1	98
O=S(=O)(Nc1ccc(S(=O)(=O)Nc2nccs2)cc1)c1ccc(Br)cc1	0	-5	43*	92
COc1cc(OC)c(C2CC(=O)N3CN(c4ccc(C)cc4)CSC3=C2C#N)cc1OC (stereo unspecified)	2	0	-6	108
CCCn1cc(NC(=O)c2cc(-c3ccccc3)on2)cn1	10*	2	2	82
CCn1c2ccccc2c2cc(NC(=O)c3ccc(=O)oc3)ccc21	-28	2	5	94
Cc1ccc(NCc2nnc(SCC(=O)c3ccc4c(c3)OCCO4)o2)c(C)c1	0	0	85*	92
O=C(NCCc1ccc(Cl)cc1Cl)C1=CC=CN2CCS(=O)(=O)N=C12	.	.	-15	88
COc1ccc(C(=O)Nc2c3c(nn2-c2ccc(Cl)cc2)CS(=O)(=O)C3)cc1	0	0	1	86
Cc1ccc(/C(N)=N/OC(=O)C(C)c2ccc([N+](=O)[O-])cc2)cc1 (stereo unspecified)	-1	17*	6	96
C/C(=N\Nc1nncc2ccccc12)c1ccc(O)cc1	1	12*	1	136
COc1ccc(CNC(=O)N2CCN(c3ccccc3)CC2)cc1	0	8	-2	104
Cc1ccc(S(=O)(=O)CCC(=O)OCC(=O)NC2CCS(=O)(=O)C2)cc1 (stereo unspecified)	-1	25*	2	118
CCOc1ccc(CCNC(=O)COC(=O)c2ccc[nH]c2=O)cc1OCC	.	2	-1	94
SMILES	HIF activator	LANA-H2A inh	HDAC3 inhib	Yeast superoxide
C=CCn1c(N2CCCCCC2)nc2c1c(=O)[nH]c(=O)n2C	30*	-6	4	114
Cc1c(Cc2ccccc2)sc(/N=C/c2ccc3ccccc3c2)c1C(N)=O	.	+	-2	109
CC(Sc1nnc(COc2ccc([N+](=O)[O-])cc2)n1-c1ccccc1)C(=O)O (stereo unspecified)	0	2	7	96
COCCNC(=S)N1CCN(c2nc(-c3ccc(F)cc3)cs2)CC1	1	18*	3	112
CCOC(=O)C1CCCN(C(=O)c2ccc3ncsc3c2)C1 (stereo unspecified)	.	3	-2	113
CC(=O)c1ccc(C(=O)N2CCCC(Nc3ccc(C(C)C)cc3)C2)s1 (stereo unspecified)	13*	1	2	93
OCCNc1c2ccccc2nc2ccccc12	24*	0	-11	99
Cc1sc2ncnc(N/N=C/c3cccc(O)c3)c2c1C	.	4	11	100
